For some of these results: Potency and affinity values are given separately.

What all share (design): scale not given: direction of the effect not stated beside the values
Experiment [1] deals with Protein translocase subunit SecA (Escherichia coli (strain K12)) (UniProt P10408). Put plainly: Assay to Identify E. coli SecA ATPase Inhibitors. The class given is functional. The note with it: 30 µM.
For experiment [2], the target named is T1, Ubiquitin-activating enzyme e1, putative (Leishmania donovani (strain BPK282A1)) (UniProt E9BSI1).
T1 sequence (whole entry): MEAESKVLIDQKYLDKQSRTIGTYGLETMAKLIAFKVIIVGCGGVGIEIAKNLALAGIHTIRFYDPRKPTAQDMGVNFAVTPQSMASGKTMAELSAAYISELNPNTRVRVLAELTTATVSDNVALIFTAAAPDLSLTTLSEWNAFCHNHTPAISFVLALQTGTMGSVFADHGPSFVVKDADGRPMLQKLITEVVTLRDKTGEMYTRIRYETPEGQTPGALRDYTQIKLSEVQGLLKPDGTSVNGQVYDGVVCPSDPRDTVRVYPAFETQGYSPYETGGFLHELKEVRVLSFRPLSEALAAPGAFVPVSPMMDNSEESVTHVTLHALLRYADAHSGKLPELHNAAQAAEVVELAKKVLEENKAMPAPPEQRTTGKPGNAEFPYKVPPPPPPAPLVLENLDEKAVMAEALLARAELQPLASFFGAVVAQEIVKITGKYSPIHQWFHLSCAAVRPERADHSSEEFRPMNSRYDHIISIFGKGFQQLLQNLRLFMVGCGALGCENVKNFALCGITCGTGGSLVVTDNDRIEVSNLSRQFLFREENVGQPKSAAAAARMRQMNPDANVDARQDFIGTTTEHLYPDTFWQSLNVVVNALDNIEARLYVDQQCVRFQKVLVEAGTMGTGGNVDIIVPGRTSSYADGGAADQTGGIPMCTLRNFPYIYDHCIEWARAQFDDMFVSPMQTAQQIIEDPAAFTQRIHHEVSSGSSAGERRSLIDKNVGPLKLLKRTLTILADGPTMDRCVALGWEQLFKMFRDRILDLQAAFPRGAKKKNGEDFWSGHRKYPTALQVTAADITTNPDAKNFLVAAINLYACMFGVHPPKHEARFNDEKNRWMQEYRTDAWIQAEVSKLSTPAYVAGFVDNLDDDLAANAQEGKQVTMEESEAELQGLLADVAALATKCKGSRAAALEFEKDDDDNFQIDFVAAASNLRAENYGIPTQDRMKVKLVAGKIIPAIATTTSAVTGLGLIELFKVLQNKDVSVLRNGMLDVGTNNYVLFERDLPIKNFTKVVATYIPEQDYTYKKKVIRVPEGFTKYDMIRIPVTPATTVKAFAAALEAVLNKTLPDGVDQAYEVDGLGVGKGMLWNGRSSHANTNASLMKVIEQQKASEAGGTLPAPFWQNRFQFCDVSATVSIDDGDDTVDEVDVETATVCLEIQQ
Put plainly: Leishmania donovani Ubiquitin Activating Enzyme (LdE1). The class given is functional. The note with it: 30 µM.

Experiment [3] addresses Sialic acid-binding Ig-like lectin 9 (Homo sapiens) (UniProt Q9Y336). The experiment can be described thus: Hs-Siglec9 ALPHAscreen SOP 20170721. The note with it: 10 µM.
Another experiment concerns Trypanosoma cruzi. The experiment can be described thus: Trypanosoma cruzi phosphomannomutase and mannose-1-phosphate guanylyltransferase assay. It counts as functional. The note with it: 10 µM.
Experiment [4] concerns the target T2, Arginase-2, mitochondrial (Homo sapiens) (UniProt P78540).
T2 sequence (whole entry): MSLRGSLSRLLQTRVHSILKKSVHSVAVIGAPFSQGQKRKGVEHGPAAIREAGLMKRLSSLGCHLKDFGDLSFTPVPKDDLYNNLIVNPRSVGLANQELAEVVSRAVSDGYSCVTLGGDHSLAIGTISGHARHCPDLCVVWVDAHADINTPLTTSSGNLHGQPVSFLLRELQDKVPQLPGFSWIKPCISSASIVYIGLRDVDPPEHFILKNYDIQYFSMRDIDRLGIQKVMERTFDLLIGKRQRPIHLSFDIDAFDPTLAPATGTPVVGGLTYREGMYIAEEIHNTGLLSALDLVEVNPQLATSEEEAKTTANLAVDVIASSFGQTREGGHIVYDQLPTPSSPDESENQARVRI
The experiment can be described thus: in vitro enzyme assay to detect the production of urea directly proportional to the activity of Arginase II. Further: in the data most compounds retested in dose-response had high values. It counts as functional. The note with it: 33.3 µM.

Experiment [5] has as its target T3, Proteasome subunit beta (Trypanosoma cruzi) (UniProt O96673).
T3 sequence (whole entry): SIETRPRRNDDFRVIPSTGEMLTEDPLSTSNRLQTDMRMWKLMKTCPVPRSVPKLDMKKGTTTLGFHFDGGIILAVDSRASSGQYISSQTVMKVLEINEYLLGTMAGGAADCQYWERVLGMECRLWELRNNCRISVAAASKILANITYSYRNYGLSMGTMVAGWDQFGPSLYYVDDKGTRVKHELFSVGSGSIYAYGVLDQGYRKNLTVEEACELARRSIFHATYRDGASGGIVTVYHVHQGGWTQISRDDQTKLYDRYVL
The experiment can be described thus: Trypanosoma cruzi proteasome chymotrypsin-like activity (TcProtChymo) assay. Further: in the data most compounds retested in dose-response had high values. The class given is functional. The note with it: 9.37 µM.

Another experiment is filed under the species Homo sapiens. Put plainly: To identify inhibition of the IFN signalling (Jak-Stat) pathway via expression of an eGFP reporter gene under the control of an IFN-stimulated response element (ISRE) containing MxA promoter. It counts as functional. The note with it: 30 µM.
For experiment [6], the target named is T4, Tyrosyl-tRNA synthetase, putative (Trypanosoma cruzi (strain CL Brener)) (UniProt Q4DSP6).
T4 sequence (whole entry): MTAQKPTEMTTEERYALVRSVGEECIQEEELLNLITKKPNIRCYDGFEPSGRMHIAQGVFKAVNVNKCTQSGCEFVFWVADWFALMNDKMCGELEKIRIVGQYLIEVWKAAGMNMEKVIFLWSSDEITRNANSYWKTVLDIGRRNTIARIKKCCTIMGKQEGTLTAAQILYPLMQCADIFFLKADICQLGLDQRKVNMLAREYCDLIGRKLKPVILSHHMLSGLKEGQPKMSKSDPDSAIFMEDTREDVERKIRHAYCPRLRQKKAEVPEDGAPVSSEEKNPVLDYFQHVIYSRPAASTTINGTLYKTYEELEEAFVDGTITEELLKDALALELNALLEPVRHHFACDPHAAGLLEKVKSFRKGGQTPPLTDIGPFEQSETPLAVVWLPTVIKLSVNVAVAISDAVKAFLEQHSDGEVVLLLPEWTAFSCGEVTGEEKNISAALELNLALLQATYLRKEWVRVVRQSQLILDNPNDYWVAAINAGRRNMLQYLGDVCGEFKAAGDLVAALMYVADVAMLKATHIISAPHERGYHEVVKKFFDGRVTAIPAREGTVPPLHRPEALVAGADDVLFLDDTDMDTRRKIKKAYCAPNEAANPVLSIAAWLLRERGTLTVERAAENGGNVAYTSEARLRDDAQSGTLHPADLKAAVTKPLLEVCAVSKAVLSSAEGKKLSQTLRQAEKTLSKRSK
The experiment can be described thus: Trypanosoma cruzi tyrosyl tRNA synthetase (TcYRS) _High Tyrosine SOP. Further: in the data most compounds retested in dose-response had high values. The class given is functional. The note with it: 30 µM.

The target of experiment [7] is T4, Tyrosyl-tRNA synthetase, putative (Trypanosoma cruzi (strain CL Brener)). Put plainly: Trypanosoma cruzi tyrosyl tRNA synthetase (TcYRS) SOP. It counts as functional. The note with it: 30 µM.
For experiment [8], the target named is Chromo domain-containing protein 1 (Saccharomyces cerevisiae (strain ATCC 204508 / S288c) (Baker's yeast)) (UniProt P32657). The experiment can be described thus: ScCHD-1 Enzyme Inhibition Assay. Further: in the data most compounds retested in dose-response had high values. It counts as functional. The note with it: 30 µM.
Sequence of Chromo domain-containing protein 1 (Saccharomyces cerevisiae (strain ATCC 204508 / S288c) (Baker's yeast)) (P32657 whole entry, the tested form may be a part): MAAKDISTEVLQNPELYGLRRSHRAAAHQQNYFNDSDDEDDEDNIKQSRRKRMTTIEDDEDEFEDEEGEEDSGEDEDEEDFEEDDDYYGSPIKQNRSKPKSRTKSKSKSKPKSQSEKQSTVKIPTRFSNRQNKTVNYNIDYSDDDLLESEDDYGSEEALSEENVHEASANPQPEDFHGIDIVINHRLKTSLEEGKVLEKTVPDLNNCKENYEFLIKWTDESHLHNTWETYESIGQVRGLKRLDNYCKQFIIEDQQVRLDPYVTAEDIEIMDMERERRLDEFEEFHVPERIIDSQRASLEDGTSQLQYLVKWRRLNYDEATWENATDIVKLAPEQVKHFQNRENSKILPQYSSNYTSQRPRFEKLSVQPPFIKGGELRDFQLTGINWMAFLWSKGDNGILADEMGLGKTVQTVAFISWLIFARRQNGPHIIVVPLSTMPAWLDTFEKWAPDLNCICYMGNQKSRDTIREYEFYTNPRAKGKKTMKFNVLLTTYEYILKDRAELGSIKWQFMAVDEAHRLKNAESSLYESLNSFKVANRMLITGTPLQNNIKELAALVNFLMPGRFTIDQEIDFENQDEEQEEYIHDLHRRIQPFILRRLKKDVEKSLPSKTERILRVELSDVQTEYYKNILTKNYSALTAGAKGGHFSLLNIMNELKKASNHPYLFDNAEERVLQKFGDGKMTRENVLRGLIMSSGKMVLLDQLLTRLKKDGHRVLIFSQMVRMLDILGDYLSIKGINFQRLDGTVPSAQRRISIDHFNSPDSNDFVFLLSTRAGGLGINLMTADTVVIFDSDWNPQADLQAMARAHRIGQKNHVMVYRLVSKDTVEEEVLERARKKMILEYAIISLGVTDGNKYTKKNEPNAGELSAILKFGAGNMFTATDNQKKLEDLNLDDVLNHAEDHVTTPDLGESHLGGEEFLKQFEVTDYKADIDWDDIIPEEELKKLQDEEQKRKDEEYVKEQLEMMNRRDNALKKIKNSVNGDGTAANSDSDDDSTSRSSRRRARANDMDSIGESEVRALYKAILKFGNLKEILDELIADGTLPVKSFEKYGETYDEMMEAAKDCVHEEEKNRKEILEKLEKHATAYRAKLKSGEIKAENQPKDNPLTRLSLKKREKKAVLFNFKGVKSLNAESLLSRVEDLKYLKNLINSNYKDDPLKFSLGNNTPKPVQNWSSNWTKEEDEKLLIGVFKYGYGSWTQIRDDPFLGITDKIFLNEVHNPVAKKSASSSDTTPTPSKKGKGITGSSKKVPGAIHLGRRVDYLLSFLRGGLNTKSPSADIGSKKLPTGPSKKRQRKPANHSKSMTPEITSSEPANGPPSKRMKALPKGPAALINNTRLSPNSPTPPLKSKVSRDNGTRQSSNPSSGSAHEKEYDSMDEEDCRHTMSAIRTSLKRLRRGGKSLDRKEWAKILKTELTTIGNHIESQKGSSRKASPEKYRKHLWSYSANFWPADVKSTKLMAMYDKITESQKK

Sequence of Sialic acid-binding Ig-like lectin 9 (Homo sapiens) (Q9Y336 whole entry): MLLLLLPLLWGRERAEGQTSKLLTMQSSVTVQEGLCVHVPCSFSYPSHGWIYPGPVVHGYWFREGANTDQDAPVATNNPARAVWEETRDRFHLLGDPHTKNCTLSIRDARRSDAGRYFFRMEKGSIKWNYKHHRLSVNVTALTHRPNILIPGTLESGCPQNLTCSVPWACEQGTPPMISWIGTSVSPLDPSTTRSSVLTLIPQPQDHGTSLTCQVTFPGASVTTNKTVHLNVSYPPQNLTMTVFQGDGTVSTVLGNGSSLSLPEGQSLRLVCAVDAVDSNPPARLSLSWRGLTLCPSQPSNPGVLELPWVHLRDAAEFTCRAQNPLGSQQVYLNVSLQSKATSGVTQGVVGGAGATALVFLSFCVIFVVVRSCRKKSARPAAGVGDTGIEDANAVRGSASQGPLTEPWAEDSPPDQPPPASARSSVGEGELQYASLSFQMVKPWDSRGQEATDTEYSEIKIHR
Sequence of Protein translocase subunit SecA (Escherichia coli (strain K12)) (P10408 whole entry): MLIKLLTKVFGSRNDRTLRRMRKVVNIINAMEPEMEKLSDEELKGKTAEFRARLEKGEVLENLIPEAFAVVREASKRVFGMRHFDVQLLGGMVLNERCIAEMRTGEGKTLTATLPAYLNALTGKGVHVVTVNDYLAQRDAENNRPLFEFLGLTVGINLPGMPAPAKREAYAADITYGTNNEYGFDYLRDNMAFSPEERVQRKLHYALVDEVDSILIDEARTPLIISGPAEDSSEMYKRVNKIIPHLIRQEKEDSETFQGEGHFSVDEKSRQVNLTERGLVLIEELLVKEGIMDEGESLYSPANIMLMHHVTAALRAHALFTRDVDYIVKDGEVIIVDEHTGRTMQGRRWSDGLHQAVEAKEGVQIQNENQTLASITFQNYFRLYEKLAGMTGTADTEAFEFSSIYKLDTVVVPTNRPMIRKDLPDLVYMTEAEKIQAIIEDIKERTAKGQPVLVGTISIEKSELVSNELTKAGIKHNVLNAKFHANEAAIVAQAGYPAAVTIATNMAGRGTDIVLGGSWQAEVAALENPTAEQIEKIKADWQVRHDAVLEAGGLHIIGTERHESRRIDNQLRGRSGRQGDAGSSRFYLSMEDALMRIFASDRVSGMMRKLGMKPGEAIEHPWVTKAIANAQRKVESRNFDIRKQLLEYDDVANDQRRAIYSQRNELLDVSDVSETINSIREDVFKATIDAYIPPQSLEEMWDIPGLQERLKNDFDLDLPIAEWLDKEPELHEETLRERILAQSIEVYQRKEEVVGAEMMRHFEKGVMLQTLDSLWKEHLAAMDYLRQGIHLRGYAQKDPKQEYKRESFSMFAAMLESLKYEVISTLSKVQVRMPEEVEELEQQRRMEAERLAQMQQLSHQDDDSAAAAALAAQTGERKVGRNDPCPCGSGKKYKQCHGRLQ

As to `CCS(=O)(=O)N1C[C@@H](OCc2cccnc2)[C@H]2OCCC[C@H]21`, the Percent Effect in [1] is -10.2%; in experiment [2], 1.3%; in experiment [3], 6.61%; in the experiment on Trypanosoma cruzi, -4.58%; in experiment [4], -3.64%; in [5] it was 7.68%. Moreover, the Percent Effect in the experiment filed under Homo sapiens came to 9%; in experiment [6], 4.74%; in experiment [7] it was 7.69%; in experiment [8], 0.0373%.
Turning to `Cc1cnc(C(=O)N2CCCCC2c2[nH]ncc2S(C)(=O)=O)cn1` (stereo not given), the Percent Effect in [1] is -1.18%; in experiment [2], 4%; in [3], 4.14%; in the experiment on Trypanosoma cruzi, -0.986%; in experiment [4], -1.77%; in experiment [5] it was 4.93%. The Percent Effect in the experiment filed under Homo sapiens is -6.39%; in [6], 6.35%; in experiment [7], 12.5%; in experiment [8] it was -18.4%.
For `Cc1nc(CN2CCN(Cc3ccoc3)Cc3cccnc32)cs1`, the Percent Effect in experiment [1] was -1.42%; in experiment [2] it was -1.3%; in [3], -2.07%; in the experiment on Trypanosoma cruzi it was -2.82%; in experiment [4], -4.45%; in experiment [5], 12.3%. The Percent Effect in the experiment listed under Homo sapiens is 10.4%; in [6], 1.58%; in experiment [7], -5.13%; in experiment [8] it was 1.4%.
On to `CCc1nccn1C1CCCN(C(=O)c2csc(NC(C)=O)n2)C1` (stereo not given), for which the Percent Effect in experiment [1] was -3.11%; in experiment [2], 15.6%; in experiment [3], 14.2%; with Trypanosoma cruzi, -2.98%; in experiment [4] it was 0.205%; in experiment [5], 8.95%. Besides, the Percent Effect in the experiment listed under Homo sapiens is -1.12%; in experiment [6], 4.9%; in experiment [7], 11.8%; in experiment [8], -7.02%.
On to `CN1CCN(CC2CC2)C(=O)c2cnc(N3CC[C@@H](O)C3)nc21`, for which the Percent Effect in [1] was -3.96%; in experiment [2] it was 0%; in [3], -4.48%; in the experiment with Trypanosoma cruzi, -3.21%; in [4], -4.43%; in [5], 3.99%. Also, the Percent Effect in the experiment listed under Homo sapiens was -1.63%; in [6], -2.63%; in experiment [7], -7.69%; in experiment [8], -9.27%.
With `CC(O)CNC(=O)NCc1cccnc1OC1CCCC1` (stereo not given), the Percent Effect in experiment [1] is -1.77%; in experiment [2], 13.3%; in experiment [3], -3.55%; with Trypanosoma cruzi, -3.21%; in experiment [4], 7.54%; in experiment [5] it was 2.63%. The Percent Effect in the experiment filed under Homo sapiens was 10.2%; in experiment [6], 6.84%; in experiment [7] it was 2.56%; in experiment [8] it was -11.2%.
As for `CS(=O)(=O)c1cccc(C(N)c2ccc(F)c(F)c2)c1` (stereo not given), the Percent Effect is -6.37% in [1]; 5.33% in experiment [2]; 1.99% in experiment [3]; -2.81% in the experiment on Trypanosoma cruzi; -2.66% in experiment [4]; 4.16% in [5]. The Percent Effect in the experiment filed under Homo sapiens was 23.5%; in [6] it was 7.89%; in experiment [7], 15.4%; in experiment [8], -9.26%.
On to `Cc1noc(C)c1C(=O)N1C[C@H]2CCC[C@@]2(COc2ccccn2)C1`, for which the Percent Effect in experiment [1] was -6.59%; in [2], 11.7%; in [3], 1.71%; in the experiment on Trypanosoma cruzi, 8.28%; in experiment [4] it was -7.29%; in experiment [5], 12.3%. Moreover, the Percent Effect was -28.1% in the experiment filed under Homo sapiens, 3.68% in experiment [6], 12.8% in experiment [7] and -2.44% in experiment [8].
As for `Cc1cc(NCc2cccnc2)n2nc(C)cc2n1`, the Percent Effect in experiment [1] is -3.79%; in [2], 2.7%; in experiment [3], 4.53%; in the experiment with Trypanosoma cruzi, -2.62%; in experiment [4], 1.75%; in [5], 16.9%. For the same compound, the Percent Effect in the experiment listed under Homo sapiens was 17.8%; in [6], 4.79%; in experiment [7] it was 14.6%; in [8] it was -3.52%.
Consider `CC(C)CNC(=O)c1ccc2nnc(C3CCN(S(C)(=O)=O)C3)n2c1` (stereo not given), for which the Percent Effect in [1] is -3.3%; in experiment [2], -3.9%; in [3], 1.06%; in the experiment with Trypanosoma cruzi it was -1.27%; in experiment [4] it was 0%; in [5], 3.44%. Further, the Percent Effect in the experiment filed under Homo sapiens is -2.55%; in experiment [6], -0.526%; in [7] it was 2.56%; in [8] it was -1.85%.

These data come from ChEMBL document CHEMBL3988442, “University of Dundee, Small-Polar-MMV Screening Library” (2021).
